Measured values taken from PubChem BioAssay (NCI).
This is part of a sample that, as a whole, favours compounds with a hit. Of some 83,000 tested, about 20% had one in any assay.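 Interpretation: 100, growth as untreated; towards 0, rising growth inhibition; 0, no net growth; 0 to -100, cell death. Compounds scoring below 10 were considered active.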 Unmarked numbers belong to inactive results. Calls of active or inactive are those of the source.

Legend:
Assay in all cases: NCI-60 one-dose screen, 48 h (100 = growth as untreated, 0 = no growth, -100 = all killed)
Details in all cases: 10 µM unless noted
SK-MEL-2 melanoma = system: SK-MEL-2 melanoma
EKVX NSCLC = system: EKVX NSCLC
SN12C renal = system: SN12C renal
UO-31 renal = system: UO-31 renal
TK-10 renal = system: TK-10 renal
ACHN renal = system: ACHN renal
CAKI-1 renal = system: CAKI-1 renal
A498 renal = system: A498 renal
CCRF-CEM leukemia = system: CCRF-CEM leukemia
MOLT-4 leukemia = system: MOLT-4 leukemia

SMILES | growth (SK-MEL-2 melanoma) | growth (EKVX NSCLC) | growth (SN12C renal) | growth (UO-31 renal) | growth (TK-10 renal) | growth (ACHN renal) | growth (CAKI-1 renal) | growth (A498 renal) | growth (CCRF-CEM leukemia) | growth (MOLT-4 leukemia)
OC(c1cccc(C(F)(F)F)c1)c1cnccc1NC1CCCCC1 (stereo not given) | 92.6% | 77.6% | 73.5% | 52.2% | 82.7% | 87.2% | 69.5% | 77.4% | 62% | 71.6%
COc1ccc2c(c1)oc1c(C)c3c(c(C)c12)C(=O)N(CCN1CCOCC1)C3=O | 124% | 110% | 93.2% | 85.1% | 115% | 104% | 88.1% | 109% | 77.4% | 83.1%
CCOC(=O)c1cc(C#N)n2ccc3ccccc3c12 | 106% | 90.9% | 94.5% | 101% | 91.3% | 109% | 90.2% | 88% | 98.8% | 96.2%
CCc1c2c(nc3ccc(OCc4ccc(B(O)O)cc4)cc13)-c1cc3c(c(=O)n1C2)COC(=O)[C@]3(O)CC | 7.66% (active) | 25.4% | 6.55% (active) | -15.8% (active) | 27.5% | -12.6% (active) | -21% (active) | -58.4% (active) | 4.37% (active) | -5.64% (active)
O=C1Nc2ccccc2/C1=C\c1c(-c2ccc(F)cc2)nc2ccccn12 | 75.5% | 45.6% | 82.5% | 41% | 109% | 54.9% | 44.3% | 70.8% | 67.9% | 57%
O=C(Nc1ncc(Cc2cc(Cl)ccc2Cl)s1)c1cccs1 | 50.5% | 64% | 65.4% | 62.5% | 68.4% | 60.8% | 42.4% | 65.3% | 49.6% | 63.2%
C=C(C)[C@@H]1CC[C@]2(C(=O)N[C@@H](Cc3ccccc3)C(=O)OC)CC[C@]3(C)[C@H](CC[C@@H]4[C@@]5(C)CCC(=O)C(C)(C)[C@@H]5CC[C@]43C)[C@@H]12 | 75.8% | 85.4% | 95.3% | 75.7% | 90.9% | 90.5% | 45.5% | 84% | 84.7% | 64.6%
COc1ccc(/C=C/c2nc(Nc3cccc(NC(C)=O)c3)c3ccccc3n2)cc1 | 91.9% | 94.3% | 89.1% | 68.3% | 92.7% | 78.3% | 67.4% | 9.66% (active) | 82.5% | 87%
COc1ccc(/C=C/c2nc(Nc3ccc(S(=O)(=O)Nc4nc(C)cc(C)n4)cc3)c3ccccc3n2)cc1 | 75.2% | 72% | 76.8% | 51.8% | 71.1% | 57.7% | 53.1% | 7.8% (active) | 61.5% | 65.7%
Nc1ccccc1NC(=O)c1ccc(-n2nc(-c3ccccc3)c3ccccc32)cc1 | 94.3% | 89.7% | 52.3% | -62.7% (active) | 94.1% | 90.6% | 73.4% | 89.8% | 9.38% (active) | 4.66% (active)
N#C/C(=C\c1c(-c2ccccc2)[nH]c2ccccc12)C(=O)c1ccc(Cl)cc1 | 74.6% | 48.8% | 66.7% | 47.3% | 68.3% | 48.9% | 59.6% | -3.53% (active) | 2.19% (active) | 45.9%
O=C1Nc2ccc(F)cc2/C1=C\c1c(-c2ccccc2)nc2ccccn12 | 63.7% | 61.8% | 80.4% | 46.6% | 81% | 53.4% | 34.3% | 43.1% | 57.7% | 51%
COc1ccc(CCn2cncc2-c2c[nH]c3ccccc23)cc1 | 88.6% | 71.4% | 80.8% | 50.7% | 141% | 87% | 68.7% | 69.5% | 101% | 93.1%
O=C1c2cccc3c(-c4ccc5c(c4)ncn5C4CCCCC4)ccc(c23)C(=O)N1CCO | 89.5% | 76.4% | 93.8% | 62.1% | 101% | 94.7% | 77.5% | 103% | 79% | 71.9%
COc1ccc(OC)c(CCn2cncc2-c2c[nH]c3ccccc23)c1 | 73.5% | 64.8% | 72% | 46.6% | 149% | 76.7% | 66.7% | 61.8% | 68.1% | 75.3%
C=C1C(=O)O[C@H]2[C@H]1CC/C(CNC(=O)c1cccc3ccccc13)=C\CC[C@@]1(C)O[C@@H]21 | 70.7% | 65.9% | 25% | 37.9% | 34.8% | 11.6% | 40% | 81.8% | 1.76% (active) | 4.8% (active)
CC(C)N1C(=O)/C(=C2\SC(=S)N(C(C)C)C2=O)SC1=S | 96.8% | 82.9% | 93.1% | 78.6% | 88.2% | 100% | 93.7% | 84.2% | 87.8% | 101%
N#CC1C(C#N)C(C(=O)c2ccc(Br)cc2)N2c3ccccc3C=CC12 (stereo not given) | 104% | 63.9% | 76.1% | 48% | 106% | 89.4% | 50.7% | 67.7% | 84.9% | 92.7%
Cc1ccc(-c2csc(NC(=O)CSc3nc(-c4ccccc4)cc(=O)[nH]3)n2)cc1 | 89.4% | 90.9% | 94.9% | 76% | 108% | 91.7% | 90.7% | 97.8% | 88.8% | 74.2%
O=C1/C=C/[C@@H](O)[C@@H]2C[C@@H](O)C[C@H]2/C=C/CCC[C@H](CCc2cccc3ccccc23)O1 | -9.52% (active) | 13.3% | 5.88% (active) | 4.61% (active) | -0.338% (active) | 6.35% (active) | -17.9% (active) | -35.6% (active) | 7.69% (active) | -36.2% (active)
Cc1ccc(C(=O)/C(=C\c2ccc([N+](=O)[O-])cc2)S(=O)Cc2ccc(Cl)cc2)cc1 (stereo not given) | 72.7% | 82.4% | -15.6% (active) | 3.42% (active) | 50.3% | 12.7% | 59.7% | 77.6% | 4.88% (active) | 7.82% (active)
C/C=C(\C)C(=O)NC1=CC[C@@]2(C)C(=CCC3C2CC[C@@]2(C)C3CC[C@@H]2C(C)N(C)C)C1=O (stereo not given in full) | 86.5% | 32% | 60.6% | 1.15% (active) | 58.1% | 65.6% | 63.6% | 71.2% | 15.3% | 47%
C=CCn1c(-c2ccc(-c3nc4ccc(C)cc4[nH]3)cc2)n[nH]c1=S | 112% | 94.5% | 96.4% | 89.7% | 133% | 99.6% | 93.6% | 94.5% | 87.3% | 96.9%
CC(=O)Oc1ccc(/C=N/NC(N)=S)nc1 | 79.2% | 105% | 73.6% | 52.7% | 108% | 13.2% | 49.8% | 88.6% | 39.3% | 56%
